FLuc counter: qHTS profiling assay for firefly luciferase inhibitor/activator using purifed enzyme and Km concentrations of substrates (counterscreen for miR-21 project); Luciferin 4-monooxygenase (Photinus pyralis), P08659; AID 588342, 2011; actives 6.9% (n = 360,000); purified FLuc, Km substrates, luminescence inhibition; Potency, µM (highest dose often 57.5 µM), for the others: at the top dose activity change, negative = inhibition, most hits filed as inhibitors;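 note: plate controls were vehicle for no effect and reference inhibitor for full effect; nearly all actives have a fitted effect of over 55% in size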
Target sequence (P08659 whole entry, looked up): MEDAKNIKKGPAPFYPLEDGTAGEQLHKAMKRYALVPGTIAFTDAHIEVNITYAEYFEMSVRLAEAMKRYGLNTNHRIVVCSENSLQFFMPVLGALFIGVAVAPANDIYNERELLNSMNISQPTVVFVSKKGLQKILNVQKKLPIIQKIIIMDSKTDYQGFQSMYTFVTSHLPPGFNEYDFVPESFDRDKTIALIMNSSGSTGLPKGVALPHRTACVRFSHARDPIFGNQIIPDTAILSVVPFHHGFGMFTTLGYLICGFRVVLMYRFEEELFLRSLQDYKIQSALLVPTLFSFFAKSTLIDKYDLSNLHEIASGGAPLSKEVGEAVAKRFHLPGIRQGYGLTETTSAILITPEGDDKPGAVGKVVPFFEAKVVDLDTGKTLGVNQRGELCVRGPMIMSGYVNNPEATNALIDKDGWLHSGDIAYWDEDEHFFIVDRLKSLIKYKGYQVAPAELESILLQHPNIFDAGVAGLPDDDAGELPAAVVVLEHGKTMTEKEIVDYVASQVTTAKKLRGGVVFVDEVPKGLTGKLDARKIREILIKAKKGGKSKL
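Biochemical qHTS of compounds, final roughly 60 µM downward over six points, against 10 nM purified firefly luciferase using Km concentrations of substrates (10 uM D-luciferin, 10 uM ATP) in Tris acetate pH 7.5 buffer; luminescence output.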
NPC1 prom act: qHTS Assay for NPC1 Promoter Activators | Huh7 NPC1 promoter luciferase reporter, 24 h | Potency, µM (doses to about 9.22 µM), inactives show at the highest dose activation, usual class: activators | actives 2.4% (n = 320,000) | AID 485313, 2010; note: % of control where 0% means no effect; nearly all actives have a fitted effect of over 60% in size
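Cells: Huh7 expressing luciferase under the NPC1 promoter, 1500/well. Seeded 2 h, compound added, incubated 24 h at 37 °C. Luciferase reagent, 10 min ambient, then luminescence.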
ELG1 genotoxic: qHTS screen for small molecules that induce genotoxicity in human embryonic kidney (HEK293T) cells expressing luciferase-tagged ELG1; HEK293T ELG1-luciferase reporter, luminescence, 16 h; AID 504466, 2011; actives 1.3% (n = 330,000); Potency, µM (series often up to 46 µM), without a hit: at the top dose activity change, positive = activation, hits mostly activators; note: % of control where 0% means no effect; nearly all actives have a fitted effect of over 60% in size
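HEK293T cells expressing luciferase-tagged ELG1 were treated with compound or DMSO for 16 hr at 37°C. Luciferase activity was then read after 30 min with ONE-Glo at room temperature; rising signal flags genetic stress.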
SMN2 splice up: qHTS Assay for Enhancers of SMN2 Splice Variant Expression. HEK293 SMN2-luciferase splicing reporter, luminescence, 30-36 h. Potency, µM (series often up to 46.1 µM), for the others: at the highest dose activity change, positive = activation, hits mostly activators. actives 2.8% (n = 210,000). AID 1458, 2008; note: % of control where 0% means no effect; nearly all actives have a fitted effect of over 55% in size
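qHTS luciferase splicing reporter: luminescence rises when SMN2 exon 7 is included in transfected HEK293 cells. Compound exposure lasted 30-36 h at 37C, with 4.5 mM final sodium butyrate as control, followed by a ONE-Glo read.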
ELG1 repair inh: qHTS screen for small molecules that inhibit ELG1-dependent DNA repair in human embryonic kidney (HEK293T) cells expressing luciferase-tagged ELG1 | HEK293T ELG1-luciferase reporter, luminescence, 16 h; DNA damage induced by 5-fluorouridine | Potency, µM (doses to about 46.1 µM), without a hit: top-dose activity change, negative = inhibition, usual class: inhibitors | actives 2.3% (n = 330,000); note: % is set by controls: 0 for no effect and ±100 for the full control effect; nearly all actives have a fitted effect of over 55% in size
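Cells (2,000 per well) received 5-fluorouridine plus test compound or DMSO and were incubated 16 hr at 37 °C, 5% CO2. Luciferase activity was read by luminescence 30 min after ONE-Glo addition; signal suppression marked inhibition of damage-induced ELG1 function.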
Rab9 promoter act: qHTS Assay for Rab9 Promoter Activators; Huh7 Rab9 promoter-luciferase reporter, luminescence, 24 h; Potency, µM (titrated, usually from 9.22 µM), without a hit: at the highest dose activation, negative = inhibition, most hits filed as activators; actives 2.8% (n = 320,000); AID 485297, 2010; note: % of control where 0% means no effect; nearly all actives have a fitted effect of over 60% in size
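Luminescence from Amplite-detected luciferase (10 minutes, ambient) reports Rab9 promoter activation. Before that, stable Rab9-luciferase Huh7 cells (1500/well, reduced-serum OP-MEM I plus 10% FBS) were exposed to compound for 24 hours at 37C.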
An asterisk follows results filed as active; ? = inconclusive; nt = no result shown; [ ] = remark or other dose. Hits are enriched below; roughly 9.2% of the tested compounds scored in any of these assays. Calls come from the whole dose curve; as a rule, active = well fitted curve in the direction sought with a large enough effect; inconclusive = small, poorly fitted or top-dose-only effect, or another doubt; inactive = no such curve, though single readings can be large; an effect the other way counts as inactive or inconclusive. Potency is the fitted concentration of half-maximal effect.

SMILES	FLuc counter	NPC1 prom act	ELG1 genotoxic	SMN2 splice up	ELG1 repair inh	Rab9 promoter act
COc1ccc2c(c1)[C@H]1[C@H](CO2)[C@H](c2ccccc2)[C@]2(C)C(=O)N[C@@H](C)C(=O)N12	0%	-3%	1%	nt	14%	-3%
COCC(=O)N1CCN(c2nc3ccccc3o2)CC1	-4%	5%	1%	18%	?	17%
COc1c(F)c(F)c(C(=O)Nc2ccc(N3CCN(C(C)=O)CC3)c(Cl)c2)c(F)c1F	-11%	1%	-14%	-6%	23µM*	-5%
CC(=O)Nc1cccc(-n2cc3c(c2-c2ccccc2Cl)c(=O)n(C)c(=O)n3C)c1	-1%	nt	nt	8%	nt	nt
COc1ccc(/C=N/NC(=O)CSc2nnc(C)n2-c2ccccc2)c(OC)c1OC	-1%	1%	-5%	-6%	?	1%
COc1cc(C[C@@H]2C(=O)OC[C@H]2Cc2ccc(OC)c(OC)c2)ccc1O	-1%	-31%	1%	nt	1%	-35%
Nc1nc(Cl)cc(NCCO)n1	nt	nt	nt	-4%[9.22 µM]	nt	nt
CC(=O)c1cccc(NC(=O)c2ccc(OC3CSC3)cc2)c1	?	22%	-11%	-42%	?	29%
CCSC1(SCC)N=C(N)C2(C#N)C(c3ccc(OC)c(OC)c3OC)C12C#N (stereo not given)	-7%	1%	11%	-94%	15µM*	-4%
C=CCN(C(=O)Nc1ccc(OC)cc1)c1nnc(-c2ccncc2)s1	-13%	4%	-10%	nt	?	2%
CC1CCN(C(=O)CN2CCSc3ccccc32)CC1	-2%	nt	nt	nt	nt	nt
O=C(COC(=O)c1cc([N+](=O)[O-])ccc1N1CCOCC1)c1ccc(OC(F)F)cc1OC(F)F	1%	-4%	0%	nt	21µM*	2%
CN(C)S(=O)(=O)c1cccc(NC(=O)c2ccc3c(c2)OCCO3)c1	9.5µM*	3.2µM*	0%	nt	?	?
C=CC(=O)Nc1ccc(Nc2nc(NC3CCC(N(C)C)CC3)nc3c2ncn3C(C)C)cc1 (stereo not given)	nt	nt	1%	nt	2.3µM*	nt
O=S(=O)(Nc1ccc2c(c1)OCCO2)c1cccs1	?	2%	7.3µM*	1%	?	5%
COc1cc(-c2ccc3c(=O)c4ccccc4sc3c2)cc(OC)c1OC	nt	nt	9%	nt	11%	nt
O=Nc1ccc(O)c2ncccc12	-8%	-32%	?	nt	?	-37%
COc1cccc(NC(=O)CSc2nc3n[nH]c(C)c3c(=N)n2-c2cccc(OC)c2)c1	2%	1%	-7%	13%	?	-1%
COc1ccc2oc(=O)c(-c3nc4ccc(C)cc4[nH]3)cc2c1	-3%	nt	nt	nt	nt	nt
N#C/C(=N/Nc1ccccc1F)C(=N)N1CCOCC1	-20%	23%	5%	5%	?	23%
COc1ccc(NS(=O)(=O)c2cccc(C(=O)N3CCCC(C)C3)c2)cc1 (stereo not given)	1%	-2%	-4%	nt	0%	-3%
Cc1ccc(NC(=O)c2nc(S(=O)(=O)Cc3ccccc3C)ncc2Cl)cc1C	11µM*	-24%	-17%	nt	?	-16%
CCOc1ccc(NC(=O)CCc2ccc(C)o2)cc1	-18%	15%	9%	nt	?	-3%
COCCSc1ccccc1C(=O)N1CCC(Cc2ccccc2)CC1	0%	3%	-12%	-17%	23µM*	-3%
Cc1ccc(CCNC(=O)c2ccc(CS(=O)(=O)c3ccc(Br)cc3)o2)cc1	1%	nt	nt	-8%	nt	nt
SMILES	FLuc counter	NPC1 prom act	ELG1 genotoxic	SMN2 splice up	ELG1 repair inh	Rab9 promoter act
O=C(NNC(=O)c1cc2ccccc2o1)c1ccc(F)cc1	17µM*	0%	11%	nt	?	1%
COc1ccc(CC(=O)N(Cc2ccccc2)c2ccccc2)cc1S(=O)(=O)N1CCOCC1	-3%	-5%	-19%	nt	16µM*	8%
CN(c1ccccc1C(=O)Nc1ccc2c(c1)OCO2)S(C)(=O)=O	-5%	-2%	1%	-4%	-6%	-3%
Cc1ccc(C(=O)NCC(=O)N2CCCN(C)CC2)cc1C	nt	nt	-1%	nt	6%	nt
Cc1ccc(CSc2nc3ccncc3n2CC(=O)Nc2cc(C)cc(C)c2)cc1	1.5µM*	28%	?	?	?	?
CCN(C[C@H]1N[C@@](C)(C(=O)OC)[C@H]2C(=O)N(Cc3ccccc3)C(=O)[C@@H]12)C(=O)c1ccc(C(C)(C)C)cc1	nt	nt	-8%	nt	10µM*	nt
Cc1cccc(NS(=O)(=O)c2cc(C(=O)OCC(=O)Nc3cc(C)on3)ccc2C)c1	6%	-5%	1%	-3%	5%	2%
O=NN(Cc1ccc(Cl)cc1)[C@@H](C(=O)O)c1ccccc1	nt	nt	nt	1%[9.22 µM]	nt	nt
Cc1ccc2c(cnn2C(=O)CCC(=O)N2CCCCC2)c1	12µM*	-1%	-14%	nt	21%	1%
CCOc1ccc(/C=C2\SC(=S)N(CC(=O)Nc3ccccn3)C2=O)cc1	21µM*	14%	10%	nt	?	26%
Cc1c(OCC(=O)NCc2ccncc2)ccc2c3c(c(=O)oc12)CCCC3	-11%	-8%	4%	nt	?	7%
CC(NC(=O)C1CCN(C(=O)c2cccs2)CC1)c1ccc(S(N)(=O)=O)cc1 (stereo not given)	2%	-1%	4%	nt	13%	0%
COc1cccc(Nc2nnc(SCC(=O)N(CC(C)C)CC(C)C)s2)c1	11µM*	-2%	-11%	nt	-22%	-15%
O=C(O)[C@H](Cc1cc(I)c(O)c(I)c1)C1CCCCC1	nt	nt	nt	-3%[9.22 µM]	nt	nt
Cc1ccc(Nc2nc(C(=O)N3CCC(C(=O)N4CCN(C)CC4)CC3)cs2)cc1	-17%	14%	14%	7%	12%	18%
COc1ccc(-n2nc(C(=O)NCC(=O)N3CCCC(C)C3)c3ccccc3c2=O)cc1Cl (stereo not given)	5.4µM*	-2%	-2%	nt	?	-1%
Cc1nn(CC(=O)N2CCC(C)CC2)c(=O)c2cc3sccc3n12	-3%	nt	nt	-4%	nt	nt
COc1ccccc1/C=N/Nc1cc(C)nc2ccc(C)cc12	-12%	16%	7%	nt	?	11%
O=C(N/N=C/c1cccc(O)c1)c1ccc(COc2ccc3c(c2)CCC3)o1	19µM*	?	?	-27%	18%	?
O=C(Nc1ccc(N2CCCC2)cc1)c1ccccc1F	2.1µM*	0.5µM*	?	2.8µM*	?	0.5µM*
COc1ccc(-n2c(C)cc(/C=C(\C#N)C(=O)NCc3ccco3)c2C)cc1	12µM*	8%	0%	-7%	-11%	0%
CS(=O)(=O)c1ccc2nc(NC(=O)c3ccc(Cn4cc(Br)cn4)o3)sc2c1	4.8µM*	?	-3%	nt	-1%	20%

Bioassay records deposited in PubChem by National Center for Advancing Translational Sciences (NCATS).
